This passage reports Potency results from PubChem BioAssay AID1745850 (National Center for Advancing Translational Sciences (NCATS), 2022).

Hit rate of the full screen: of about 2,100 compounds, about 260 (12%) were called active. Another 58% or so got no clear call; they are omitted. Calls come from the whole dose curve; as a rule, active = well fitted cell-killing curve with a large enough effect; inconclusive = small, poorly fitted or top-dose-only effect, or effect the other way; inactive = flat fitted curve, though single readings scatter. This is one part of the list. Where a call stands in place of a potency, no number is given.
Potency is the fitted concentration of half-maximal effect.

The nature of the assay: Viability Counterscreen for Confirmatory qHTS for Inhibitors of ATXN expression. Note: nearly all actives have a fitted effect of over 50% in size. The following applies: HEK-293 ATXN2-luc cells viability, CellTiter-Fluor, 24 h. An outline of the steps:
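Luminescence read-out (SteadyGlo, 5 min) followed a 30 min Gly-Phe-AFC (25 uM final) viability fluorescence read. ATXN2-luciferase reporter cells were exposed 24 h to a dilution series. Medium-only wells served as the 100% inhibition reference.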
For `Nc1ccc(Oc2ccccc2-c2ccccc2)cc1`, the Potency result was “inactive”.

As to `Cc1nn(-c2ccccn2)c2c1C(=O)CC(C)(C)C2N=[N+]=[N-]` (stereo not given), the Potency result is “inactive”.

As for `COc1ccccc1CNc1nc(NC(C)C)nc2cc(-c3ccccc3)sc12`, the Potency was 28.2 µM (active).

Regarding `Cc1cc(OCC(=O)NC(C)c2ccccc2)ccc1[N+](=O)[O-]` (stereo not given), the Potency entry was “inactive”.

In the case of `Cc1ccc(Cl)cc1-c1ccc(C=Nc2ccc(N3CCOCC3)cc2)o1`, the Potency entry was “inactive”.

Consider `Cn1c(CO)cnc1S(=O)(=O)Cc1ccc([N+](=O)[O-])cc1`, for which the Potency result is “inactive”.

With `O=C(NCc1ccccc1Cl)C1CCCN(C(=O)Nc2ccc(F)cc2)C1` (stereo not given), the Potency result was “inactive”.

On to `O=C(Nc1ccc(Cl)c(Cl)c1)c1cccc(S(=O)(=O)NCc2cccnc2)c1`, for which the Potency is 3.16 µM (active).

On to `CC(=O)c1cccc(NC(=O)c2cccc3c(-c4cccc(C(N)=O)c4)coc23)c1`, for which the Potency is 20 µM (active).

As for `Cc1ccc(N=Nc2ccc(O)c3ncccc23)cc1`, the Potency was 10 µM (active).

Regarding `CCN(CC)c1ccc(/C=N/NC(=O)CNC(=O)C2COc3ccccc3O2)c(O)c1` (stereo not given), the Potency entry was “inactive”.

For the compound `CN(C)CCNc1ccc2ncn3c4ccc(O)cc4c(=O)c1c23`, the Potency result was “inactive”.

Regarding `Cc1cccc(/C=C/C(=O)c2ccc([N+](=O)[O-])o2)c1`, the Potency was 3.55 µM (active).

For `CCOC(=O)c1ccc2ncc(C(=O)OCC)c(Nc3ccc(N4CCOCC4)cc3)c2c1`, the Potency was 3.16 µM (active).

For `CC(C)CC(N)c1csc(Nc2ccc(C(=O)N(C)Cc3ccccc3)cn2)n1` (stereo not given), the Potency was 14.1 µM (active).

On to `CCC(C)n1cnc2c(c1=O)c1nc3ccccc3nc1n2-c1ccc2c(c1)OCCO2` (stereo not given), for which the Potency entry is “inactive”.

In the case of `CCN(CC)S(=O)(=O)c1cccc(C(=O)N/N=C(\C)c2ccc(O)cc2O)c1`, the Potency entry is “inactive”.

Consider `c1ccc(Cn2c(-c3ccccc3)c[n+]3c2SCCC3)cc1`, for which the Potency entry was “inactive”.

As to `Cc1cccn2c(Nc3ccccc3)c(-c3ccccn3)nc12`, the Potency result was “inactive”.

As for `COc1ccc(Cl)cc1S(=O)(=O)N1CCN(C(=O)c2n[nH]c(=O)c3ccccc23)CC1`, the Potency result is “inactive”.

For the compound `COC(=O)C1=C(C)N(c2ccc(Cl)c(Cl)c2)C(=O)C1`, the Potency result was “inactive”.

As for `CCSc1nc2ccccc2n1C(=O)/C=C\c1ccc(OC)c(OC)c1`, the Potency was 7.94 µM (active).

As for `Cc1ccc(S(=O)(=O)NCC(=O)N/N=C/c2ccccc2O)cc1`, the Potency result is “inactive”.

As for `O=C1C(Cl)=C(N2CCC(C(=O)O)CC2)C(=O)c2ccccc21`, the Potency entry is “inactive”.

As to `CCCNC(=O)c1ccc2c(=O)c(O)c(-c3ccc(F)cc3)[nH]c2c1`, the Potency entry is “inactive”.

For the compound `CCOC(=O)C1=CCN(S(=O)(=O)c2ccc(C)cc2)C1c1cccc(Cl)c1` (stereo not given), the Potency result is “inactive”.

Consider `N#Cc1nc(COc2ccc(-c3ccccc3)cc2)oc1NCc1cccnc1`, for which the Potency entry was “inactive”.

Take `CCCCn1c(SCC(=O)Nc2cc(NC(=O)c3ccco3)ccc2C)nc2ccccc2c1=O`: the Potency entry is “inactive”.

As to `CCOC(=O)C(CC)(CC)C(=O)/C=C/c1ccc(OC)cc1`, the Potency entry is “inactive”.

For `COc1cc([N+](=O)[O-])cc(/C=N/NC(=O)c2ccc(NC(=O)c3ccc(C)cc3)cc2)c1O`, the Potency was 1.78 µM (active).

As for `COc1ccc(CCCNC(=O)C2Cc3c(-c4cccc(NC(C)=O)c4)ccnc3O2)cc1` (stereo not given), the Potency entry is “inactive”.

Consider `Cc1ccc(NC(=O)CSc2ccc(Br)cc2)cc1S(=O)(=O)N1CCOCC1`, for which the Potency entry is “inactive”.

`O=c1c(Cc2ccccc2)c(O)nc2n1CCS2`: the Potency result is “inactive”.

As for `O=C(Cc1ccccc1)N/N=C/c1cc(Br)cc(Br)c1O`, the Potency result was “inactive”.

`O=C(Nc1ccccc1C(=O)Nc1nnc(C(F)(F)F)s1)c1ccccc1`: the Potency is 3.98 µM (active).

Regarding `CCN(c1ccccc1)S(=O)(=O)c1ccc(C(=O)N(CCCN(C)C)c2nc3c(C)cccc3s2)cc1`, the Potency is 20 µM (active).

As for `[O-][n+]1c2ccccc2cc2ccccc21`, the Potency entry was “inactive”.

Turning to `CCOC(=O)c1c(C)nn(-c2ccc(NC(=O)/C=C/C(=O)O)cc2)c1C`, the Potency entry is “inactive”.

Consider `O=C(CN1c2cccc3cccc(c23)S1(=O)=O)NCc1ccc(Cl)cc1`, for which the Potency entry was “inactive”.

For `CCCCCc1ccc(OCCC[n+]2ccccc2)c(CCCCC)c1`, the Potency was 20 µM (active).

Turning to `O=C(Nc1nccs1)c1cccc(N2C(=O)c3cccc4c([N+](=O)[O-])ccc(c34)C2=O)c1`, the Potency entry was “inactive”.

Take `Cc1cc(C)c(C(O)c2ncc(-c3cccc4ccccc34)[nH]2)c(C)c1` (stereo not given): the Potency entry was “inactive”.

For `COc1ccccc1-c1cc2nc(-c3ccccc3)cc(N3CCN(C(=O)c4ccoc4)CC3)n2n1`, the Potency was 15.8 µM (active).

Consider `O=[N+]([O-])c1ccc(O)c2ncccc12`, for which the Potency is 11.2 µM (active).

Take `OC[C@@H]1[C@@H](c2ccc(F)cc2)C(c2ccccc2)=NN1c1ccccc1`: the Potency entry is “inactive”.

As for `Cc1cccn2c(=O)c3cc(C(=O)NCCc4ccccc4)c(=N)n(CCCn4ccnc4)c3nc12`, the Potency result is “inactive”.

As to `O=C1/C(=C/c2ccncc2)CCC/C1=C\c1ccncc1`, the Potency is 10 µM (active).

As for `CN(C)CCNc1ncnc2c1sc1nc(N3CCOCC3)c3c(c12)CC(C)(C)SC3`, the Potency was 22.4 µM (active).

As to `O=C(N/N=C/c1cc(Br)ccc1O)c1ccncc1`, the Potency result is “inactive”.

Take `COc1ccc(/C(N)=N/OC(=O)N2CCOCC2)cc1`: the Potency entry is “inactive”.

Turning to `O=C1/C(=C\c2cc(Cl)c(O)c(Cl)c2)SC(=S)N1Cc1ccccc1`, the Potency was 15.8 µM (active).

Turning to `Oc1c(C(c2ccccn2)N2CCC(Cc3ccccc3)CC2)cc(Cl)c2cccnc12` (stereo not given), the Potency is 25.1 µM (active).

On to `Oc1c(C(Nc2nccs2)c2ccc(C(F)(F)F)cc2)ccc2cccnc12` (stereo not given), for which the Potency is 15.8 µM (active).

Regarding `Cc1ccc(Cc2cnc(N3C(=N)SC(C)C3=O)s2)cc1` (stereo not given), the Potency result is “inactive”.

For `COC(=O)c1ccsc1NC(=O)CN1CCN(Cc2ccc3c(c2)OCO3)CC1`, the Potency entry is “inactive”.

Consider `COc1cc2[nH]c(=O)n(CCCCCC(=O)N3CC=C(c4ccccc4)CC3)c(=O)c2cc1OC`, for which the Potency is 3.16 µM (active).

In the case of `NC(N)=N/N=C/c1ccc(Cl)c(Cl)c1`, the Potency is 28.2 µM (active).

For the compound `O=[N+]([O-])c1cc(Cl)c(O)c2ncccc12`, the Potency is 11.2 µM (active).

As for `CC(=O)Nc1cc(-c2ccc(C(=O)NC3CC3)cc2)cn2c(-c3cccc(C(C)=O)c3)cnc12`, the Potency result was “inactive”.

`CSc1sc(-c2nnc(SCC(=O)Nc3ccc(Cl)cc3)n2C)c2c1C=CCC2`: the Potency result is “inactive”.

On to `CCOc1cc(/C=C(/C#N)c2nc3ccccc3[nH]2)ccc1Oc1ccc([N+](=O)[O-])cn1`, for which the Potency result is “inactive”.

As to `Cn1c(SCC(=O)N/N=C/c2ccc([N+](=O)[O-])s2)nnc1-c1ccc(Cl)cc1`, the Potency is 11.2 µM (active).

In the case of `Cc1ccc(S(=O)(=O)c2cc3cc(Br)ccc3oc2=O)cc1`, the Potency entry is “inactive”.

As to `C=CCN(C(=O)CSc1nc2c(sc3ccccc32)c(=O)n1CCN(CC)CC)c1ccccc1`, the Potency was 25.1 µM (active).

Consider `Cc1cc(/C=N/n2cnnc2)c(C)n1-c1ccc(OCc2ccc(Cl)cc2Cl)cc1`, for which the Potency is 28.2 µM (active).

`COc1ccc(C2CC(c3ccccc3C(F)(F)F)=NN2c2ccc(S(N)(=O)=O)cc2)cc1` (stereo not given): the Potency result was “inactive”.

As for `COc1ccc(CN2CCCN(S(=O)(=O)c3ccc(Br)cc3)CC2)cc1`, the Potency result is “inactive”.

As to `COc1ccc(N2CCN(c3ccnc4cc(Cl)ccc34)CC2)cc1`, the Potency entry is “inactive”.

In the case of `CC(=O)c1cccc(-c2ccnc3c2CC(C(=O)Nc2ccc(F)c(Cl)c2)O3)c1` (stereo not given), the Potency entry was “inactive”.

`Cc1ccc(S(=O)(=O)c2nc(NCc3ccc4c(c3)OCO4)sc2Cl)cc1`: the Potency entry was “inactive”.

For the compound `CCN(CC)C(=O)C1=C(C)N(CCC2=CCCCC2)C(=O)C(CC(=O)NC(c2ccccc2)c2ccccc2)C1` (stereo not given), the Potency entry is “inactive”.

Regarding `CC(C)n1c(NCc2cc(Cl)ccc2O)nc2ccccc21`, the Potency entry was “inactive”.

In the case of `O=C(CCc1ccccc1)N/N=C/c1cc(Br)ccc1O`, the Potency result is “inactive”.

In the case of `Cc1cc(Cl)c(C(=O)Nc2cccc(C(F)(F)F)c2)c(C)n1`, the Potency result was “inactive”.

`O=C(Nc1cccnc1)C1Cc2c(-c3ccc4c(c3)OCO4)ccnc2O1` (stereo not given): the Potency result was “inactive”.

For the compound `COc1cc(OC)cc(-c2cc3nc(C)c(CCC(=O)NCc4ccccc4)c(C)n3n2)c1`, the Potency entry is “inactive”.

Take `CCOc1ccc(NC(=O)Nc2nnc(CC(=O)NCc3ccccc3)s2)cc1`: the Potency entry is “inactive”.

For `Cc1ccc(CN(C)C(=O)CN2C(=O)NC(c3ccccc3)(c3ccccc3)C2=O)c(C)c1`, the Potency entry was “inactive”.

On to `O=C(Nc1cnn(C23CC4CC(CC(C4)C2)C3)c1)c1cnn2c(C(F)(F)F)cc(-c3ccco3)nc12`, for which the Potency is 35.5 µM (active).

Regarding `CCCCCn1c(=N)n(CC(O)COc2ccccc2OC)c2ccccc21` (stereo not given), the Potency was 3.98 µM (active).

As to `CCCCOc1ccccc1NC(=O)c1scc2c1OCCO2`, the Potency result was “inactive”.

In the case of `Nc1ccc2c(c1)OC1(CCCC1)O2`, the Potency result was “inactive”.

In the case of `Cc1cc(OCCCCCn2ccnc2)cc(C)c1Cl`, the Potency entry was “inactive”.

In the case of `COC(=O)c1ccccc1S(=O)(=O)NNC(=O)Nc1ccccc1`, the Potency result was “inactive”.

As for `O=C(Nc1ccc(Br)cc1)c1cccc(OC(=S)N2CCOCC2)c1`, the Potency entry is “inactive”.

As to `FC(F)(F)c1nc(-c2cccs2)ncc1-c1nnnn1-c1ccc(Cl)cc1`, the Potency is 35.5 µM (active).

For `O=C(Nc1cccc(Br)c1)Oc1cccc2cccnc12`, the Potency entry was “inactive”.

As to `Cc1ccc(S(=O)(=O)c2nc(S(C)(=O)=O)sc2N2CCCCC2C)cc1` (stereo not given), the Potency entry is “inactive”.

Regarding `Cc1sc2nc(CN3CCCC3)nc(N3CCC(C(N)=O)CC3)c2c1C`, the Potency result was “inactive”.

Regarding `O=c1cc(N2CCN(c3ccccc3)CC2)[nH]c(=O)n1C1CCCCC1`, the Potency result is “inactive”.

Take `Cc1ccc(C(=O)CN2C(=O)c3ccccc3S2(=O)=O)cc1`: the Potency result was “inactive”.

With `COc1cc2c(cc1OC)C(C)N(C(=O)c1cc3c(s1)-c1ccccc1OC3)CC2` (stereo not given), the Potency result is “inactive”.

Turning to `COCc1cc(CN2CCCC2)c(O)c2ncccc12`, the Potency entry is “inactive”.

Regarding `COC(=O)c1c(C)oc2ccc(N(C(=O)c3ccncc3)S(=O)(=O)c3ccc(C)cc3C)cc12`, the Potency entry is “inactive”.

Regarding `CCN(CCCn1c(=S)[nH]c2ccc(N3CCOCC3)cc2c1=O)c1ccccc1`, the Potency result was “inactive”.

Regarding `NNc1ncnc2sc3c(c12)CCC3`, the Potency entry is “inactive”.

Consider `COc1cc(/C=N/Nc2ccc(Cl)c(C(=O)O)c2)ccc1OC(=O)c1ccco1`, for which the Potency result was “inactive”.

With `CCc1ccc(CNC(=O)C2CCN(c3nnc(C)c4c(C)n(-c5ccc(C)cc5)nc34)CC2)cc1`, the Potency is 20 µM (active).

In the case of `Cc1[nH]n(-c2ccccc2)c(=O)c1C=Nc1cccc2cccnc12`, the Potency result is “inactive”.

Take `O=C(/C=C/NNC(=O)c1ccccc1)c1ccc([N+](=O)[O-])cc1`: the Potency is 12.6 µM (active).
